tim23-1 inh: inhibits growth of tim23-1 mutant yeast | S. cerevisiae tim23-1 growth, BacTiter-Glo luminescence, 24 h | inhibition, % at 20 µM | actives 1.3% (n = 330,000);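 active = growth inhibition of the mutant yeast at or above 50%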;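 also: temperature-sensitive mutant grown at 25 °C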
PfHsp90 yeast 2: inhibits growth of yeast expressing Plasmodium falciparum Hsp90; S. cerevisiae expressing PfHsp90, BacTiter-Glo ATP, 48 h; yeast lacking PDR1 and PDR3 efflux regulators; inhibition, % at 9.4 µM; actives 0.32% (n = 310,000);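 active = every replicate shows inhibition above about 80%, whatever the replicate mean, limit read from the data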
tim10-1 inh: growth inhibitors of tim10-1 mutant yeast. S. cerevisiae tim10-1 ts strain growth, BacTiter-Glo, 24 h. inhibition, % at 20 µM. actives 2.2% (n = 330,000). AID 463190;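 active = inhibition of at least 40%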;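 also: mutant grown at 25 °C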
SKKanGAS inh: blocks kanamycin growth of S. pyogenes SKKanGAS strain; BacTiter-Glo, 6 h; inhibition, % at 7.5 µM; actives 1.3% (n = 300,000);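 active = mean replicate score, as percent of positive control median, at least 50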;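 also: strain carries kanamycin resistance gene driven by streptokinase promoter and grows in 40 µg/ml kanamycin; loss of luminescence reflects streptokinase promoter inhibition or plain growth inhibition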
TIM10 inh: growth inhibitors of TIM10 yeast strain. actives 1.4% (n = 330,000). S. cerevisiae TIM10 strain growth, BacTiter-Glo luminescence, 24 h. inhibition, % at 10 µM;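 active = inhibition of 40% or more at the single tested concentration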;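 also: wild-type TIM10 isogenic control strain grown at permissive 25 °C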
ATG4B inh: ATG4B (human) cysteine protease inhibition | actives 0.51% (n = 340,000) | Q9Y4P1 | inhibition, % at 8.33 µM | ATG4B cleavage of LC3-PLA2, NBD-HPC fluorescence, 1 h; in the data active = inhibition above about 40%
Target sequence (Q9Y4P1 whole entry, looked up): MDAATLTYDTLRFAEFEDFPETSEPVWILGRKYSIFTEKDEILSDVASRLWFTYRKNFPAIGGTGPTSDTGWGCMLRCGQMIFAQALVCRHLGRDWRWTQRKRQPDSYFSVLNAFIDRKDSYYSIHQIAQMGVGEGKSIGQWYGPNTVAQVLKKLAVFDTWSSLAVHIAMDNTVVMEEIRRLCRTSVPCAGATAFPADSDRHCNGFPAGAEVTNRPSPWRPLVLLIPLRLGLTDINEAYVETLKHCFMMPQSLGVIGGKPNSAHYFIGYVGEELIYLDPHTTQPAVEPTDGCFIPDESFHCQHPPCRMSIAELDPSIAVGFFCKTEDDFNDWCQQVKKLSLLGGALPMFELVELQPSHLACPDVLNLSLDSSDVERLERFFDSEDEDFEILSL
tim10-1 conf: tim10-1 yeast growth inhibition, confirmed; shares compounds with tim10-1 inh; inhibition, % at 20 µM; actives 56% (n = 7,400); S. cerevisiae tim10-1 ts strain growth, BacTiter-Glo, 24 h;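 active = inhibition of yeast growth at or above a set limit in either of two repeat tests at 20 µM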;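 also: tim10-1 mutant grown at permissive 25 °C to find synthetic lethal compounds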
Of the large screens only hits and unclear results are named; the others gave an inactive call (follow-up assays come after a bar, where shown). Only some compounds are listed: those with a hit (about 4.7% of all), similar ones and a draw of the others.

CC1CCC2C(=O)N(c3cc(Cl)ccc3OC(=O)c3ccco3)C(=O)C2C1 (stereo not given)	tim10-1 inh 40.7 | tim10-1 conf 34.0
O=C(/C(N=Nc1cccc(C(F)(F)F)c1)=C(/O)c1cccs1)C(F)(F)F	tim10-1 inh 40 | tim10-1 conf 31
COc1ccccc1-c1nc(C(=O)NCC2CCCO2)cc2c1[nH]c1ccccc12 (stereo not given)	tim10-1 inh 43 | tim10-1 conf inactive
O=C(/C=C/c1ccco1)NCC(=O)N/N=C/c1ccc([N+](=O)[O-])cc1	none
COC(=O)c1sc2nc(C)c([N+](=O)[O-])c(C)c2c1N	tim10-1 inh 49.5 | tim10-1 conf inactive
COc1ccc(C(C)=O)cc1Cn1nc(C)c([N+](=O)[O-])c1C	none
CC1CCCN(C(=S)SCC(=O)c2cc(Br)cc(Br)c2O)C1 (stereo not given)	tim10-1 inh 50.4, SKKanGAS inh 56.3 (no result: PfHsp90 yeast 2) | tim10-1 conf 46.5
COc1cc(NC(=S)N2CCN(CCO)CC2)cc(OC)c1	none
Cc1ccc(C)c(NS(=O)(=O)c2ccc(-c3coc(C)n3)cc2)c1	tim10-1 inh 41 | tim10-1 conf inactive
COc1ccc(S(=O)(=O)N2CCOC23CCN(S(=O)(=O)c2ccc(C)cc2)CC3)cc1	tim10-1 inh 45.9 | tim10-1 conf inactive
O=C1c2ccccc2C(=O)c2c1cccc2N1CCCC1	none (no result: tim23-1 inh, tim10-1 inh, TIM10 inh)
CCOc1ccccc1OCCOCCOc1ccccc1[N+](=O)[O-]	none
COC(=O)c1c(Cc2ccccc2Cl)c[nH]c1C	tim10-1 inh 41 | tim10-1 conf inactive
Cc1ccccc1C(=O)N1CCN(c2ccc(NC(=S)NC(=O)c3ccco3)cc2)CC1	none
COc1ccc(/C=C(\C#N)C(=O)OCC(=O)NCc2ccccc2OC)cc1	none
CCOC(=O)c1nnc(-c2ccccc2)nc1NC	none
CCCN(CCC)S(=O)(=O)c1cc(Br)cc2c1N(C(=O)CC)CC2	tim10-1 inh 46.2 (no result: PfHsp90 yeast 2) | tim10-1 conf 34.1
O=C(O)CCCC(=O)Nc1ccc2c(c1)oc1ccccc12	none
O=C(CSc1nnc(-c2cccnc2)n1Cc1ccco1)c1ccc2ccccc2c1	tim10-1 inh 45 (no result: PfHsp90 yeast 2) | tim10-1 conf inactive
COCCN1CN(S(=O)(=O)c2cccc(Cl)c2)c2nc3ccccc3nc21	tim10-1 inh 45.4 | tim10-1 conf inactive
CC(C)C[C@H](N)c1nnc(S(=O)(=O)Cc2cccc(F)c2)o1	none
Cc1ccc(C(=O)Nc2ccccc2C(=O)N2CCCCC2C)cc1 (stereo not given)	none
N#Cc1c(NC(=S)NC(=O)Cc2cccs2)sc2c1CCCCC2	tim10-1 inh 46.6, SKKanGAS inh 59.3 (no result: PfHsp90 yeast 2) | tim10-1 conf inactive
CN(C)/C=C1/Sc2ccccc2C1=O	none
CNC(=S)NNC(=O)COc1ccccc1C	none
Cc1nn(CC(=O)NCc2cccnc2)c(=O)c2ccccc12	none
CC(=O)Nc1ccc(NC(=O)C(C)OC(=O)C2(c3ccc(F)cc3)CCCC2)cc1 (stereo not given)	none
Cc1ccccc1NC(=O)c1ccc2ccccc2c1	none
Cc1nn(-c2ccccc2)c(C)c1/C=N/NC(=O)c1cc(-c2cccs2)[nH]n1	none
Cc1nn(Cc2ccc(Cl)cc2)c(C)c1NC(=O)c1ccc([N+](=O)[O-])cc1	tim10-1 inh 53.2 | tim10-1 conf 41.0
COc1ccc(NC(=O)CNCCC2=CCCCC2)cc1	none
Cc1cc(C(=O)COc2ccccc2[N+](=O)[O-])c(C)n1C1CC1	tim10-1 inh 44 | tim10-1 conf inactive
O=C(Nc1nc2cc3c(cc2s1)OCCO3)c1cccc(N2C(=O)CCC2=O)c1	none
CN(C)c1ccccc1C(=O)c1ccccc1N(C)C	tim10-1 inh 40 | tim10-1 conf inactive
O=C(c1ccc(OC2CCN(Cc3ccccc3C(F)(F)F)CC2)cc1)N1CCCCC1	none
O=[N+]([O-])c1ccc(O)c(NC(=S)Nc2ccccc2)c1	tim10-1 inh 47.6 | tim10-1 conf inactive
O=C(CN1CCC(n2nnc3cc(C(F)(F)F)ccc32)CC1)N1CCc2ccccc21	tim10-1 inh 46 | tim10-1 conf 36
COc1cc(C(=O)OCC(=O)NC(=O)c2cccn2C)ccc1OC(F)F	none (no result: PfHsp90 yeast 2)
O=C(Nc1ccc2oc(-c3cccc(F)c3)nc2c1)c1ccccc1F	none
c1ccc2sc(-c3ccncc3)nc2c1	none
CCN(CC)CCNC(=O)c1cc2c(-c3cccc(OC)c3)nn(C)c2s1	none
O=C(N/N=C/c1ccccc1C(=O)O)c1ccccc1Br	none (no result: PfHsp90 yeast 2)
O=[N+]([O-])c1ccccc1CNc1ccc(F)c(Cl)c1	none
COc1cc(-c2cc(=O)c3c(O)c(OC)c(OC)cc3o2)cc(OC)c1O	tim10-1 inh 42 | tim10-1 conf inactive
CC(C)CC1Nc2ncnc(N3CCCCC3)c2N(Cc2ccc(Br)cc2)C1=O (stereo not given)	tim10-1 inh 41 | tim10-1 conf 32
CCNC(=O)c1ccc(CSc2nc3ccccc3s2)cc1	none
OC1(C#Cc2c(-c3ccsc3)oc3ccc(N4CCOCC4)cc23)CCCCC1	tim10-1 inh 41.0, SKKanGAS inh 50.2 | tim10-1 conf inactive
CC(C)C(=O)N(c1cc2sc(=O)oc2c2ccccc12)S(=O)(=O)c1cccs1	tim10-1 inh 47 | tim10-1 conf inactive
C=C1CCC[C@]2(C)C[C@H]3OC(=O)C(CN4CCOCC4)[C@H]3C[C@@H]12 (stereo not given in full)	tim10-1 inh 51 | tim10-1 conf 46
Cc1cc(C)n2nc(-c3cccc(Br)c3)cc2n1	none
Cc1nn(Cc2c(F)c(F)c(F)c(F)c2F)c(C)c1NC(=O)c1ccc(COc2ccccc2Cl)cc1	none (no result: tim23-1 inh, tim10-1 inh, TIM10 inh)
COCCNC(=O)c1c(N)n(CCC2=CCCCC2)c2nc3ccccc3nc12	tim10-1 inh 43.0 | tim10-1 conf inactive
Cn1nc(-c2ccc(Cl)cc2)c2cc(C(=O)N3CCN(C(=O)c4ccco4)CC3)sc21	tim10-1 inh 41 | tim10-1 conf inactive
CN1C(=O)/C(=N\OC(=O)c2ccccc2Cl)c2ccccc21	none
CCN(CC)C(=O)C1CCN(S(=O)(=O)c2c(C)noc2/C=C/c2cccc(C)c2)CC1	tim10-1 inh 41.2 | tim10-1 conf inactive
Cc1c(C(=O)N2CCN(C(c3ccccc3)c3ccccc3)CC2)oc2ccccc12	none (no result: PfHsp90 yeast 2, SKKanGAS inh)
Nc1nc(-c2ccccc2)nc(-c2ccccc2O)n1	none
CN(C)S(=O)(=O)c1cccc(NC(=O)CCCC2CCCCC2)c1	tim10-1 inh 41 | tim10-1 conf inactive
O=C(C1CCN(S(=O)(=O)c2cccc3cccnc23)CC1)N1CCCC1	none
CCOC(=O)c1c(NC(=O)CSc2nnc(-c3ccco3)o2)sc(C)c1C	tim10-1 inh 42 | tim10-1 conf inactive

Screens deposited in PubChem BioAssay by several laboratories.
